Assay [1] deals with Ribosomal protein S6 kinase alpha-6 (Homo sapiens) (UniProt Q9UK32). Particulars: at 1 µM.
Assay [2] concerns the target T1, Serine/threonine-protein kinase Sgk1 (Homo sapiens) (UniProt O00141).
T1 sequence (whole entry): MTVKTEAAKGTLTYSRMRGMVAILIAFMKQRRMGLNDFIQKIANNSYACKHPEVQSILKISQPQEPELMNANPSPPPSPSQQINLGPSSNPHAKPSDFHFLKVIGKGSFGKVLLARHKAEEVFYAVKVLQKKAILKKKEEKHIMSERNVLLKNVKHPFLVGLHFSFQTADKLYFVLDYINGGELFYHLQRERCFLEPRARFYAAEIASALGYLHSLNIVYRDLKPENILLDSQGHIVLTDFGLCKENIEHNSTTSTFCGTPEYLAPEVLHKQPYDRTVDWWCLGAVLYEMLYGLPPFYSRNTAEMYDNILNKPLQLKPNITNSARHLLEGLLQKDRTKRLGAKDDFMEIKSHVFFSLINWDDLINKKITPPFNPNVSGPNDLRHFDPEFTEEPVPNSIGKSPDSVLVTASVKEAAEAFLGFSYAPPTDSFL
As to conditions: at 0.1 µM.

For assay [3], the target named is T1, Serine/threonine-protein kinase Sgk1 (Homo sapiens). Particulars: at 1 µM.
For assay [4], the target named is T2, Serine/threonine-protein kinase Sgk2 (Homo sapiens) (UniProt Q9HBY8).
T2 sequence (whole entry): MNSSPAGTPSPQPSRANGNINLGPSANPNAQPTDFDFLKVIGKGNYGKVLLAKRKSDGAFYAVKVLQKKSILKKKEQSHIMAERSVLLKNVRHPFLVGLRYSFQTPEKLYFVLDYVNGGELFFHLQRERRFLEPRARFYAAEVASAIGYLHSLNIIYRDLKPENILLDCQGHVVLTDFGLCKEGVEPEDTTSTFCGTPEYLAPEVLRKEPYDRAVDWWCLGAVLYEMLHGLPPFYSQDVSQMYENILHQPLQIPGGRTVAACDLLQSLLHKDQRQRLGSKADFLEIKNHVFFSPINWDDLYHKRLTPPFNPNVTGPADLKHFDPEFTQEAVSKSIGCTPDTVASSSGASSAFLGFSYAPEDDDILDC
Particulars: at 0.1 µM.

Assay [5] concerns the target T2, Serine/threonine-protein kinase Sgk2 (Homo sapiens). Particulars: at 1 µM.
For assay [6], the target named is T3, Serine/threonine-protein kinase Sgk3 (Homo sapiens) (UniProt Q96BR1).
T3 sequence (whole entry): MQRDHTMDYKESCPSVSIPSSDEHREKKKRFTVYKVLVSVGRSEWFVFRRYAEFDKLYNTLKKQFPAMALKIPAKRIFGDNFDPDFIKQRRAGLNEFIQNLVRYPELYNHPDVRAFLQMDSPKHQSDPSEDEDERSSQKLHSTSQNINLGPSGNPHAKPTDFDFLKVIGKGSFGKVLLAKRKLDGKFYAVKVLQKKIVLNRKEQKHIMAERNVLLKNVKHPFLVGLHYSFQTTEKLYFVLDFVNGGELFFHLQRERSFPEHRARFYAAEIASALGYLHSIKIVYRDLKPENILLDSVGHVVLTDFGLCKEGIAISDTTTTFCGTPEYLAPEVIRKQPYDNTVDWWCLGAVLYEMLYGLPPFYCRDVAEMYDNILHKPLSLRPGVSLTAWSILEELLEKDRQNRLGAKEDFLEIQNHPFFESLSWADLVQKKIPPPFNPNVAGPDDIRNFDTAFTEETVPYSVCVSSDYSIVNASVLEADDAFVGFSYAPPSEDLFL
Particulars: at 0.1 µM.

Assay [7] deals with T3, Serine/threonine-protein kinase Sgk3 (Homo sapiens). As to conditions: at 1 µM.
For assay [8], the target named is 5'-AMP-activated protein kinase catalytic subunit alpha-1 (Homo sapiens) (UniProt Q13131). As to conditions: at 0.1 µM.
Sequence of 5'-AMP-activated protein kinase catalytic subunit alpha-1 (Homo sapiens) (Q13131 whole entry, looked up): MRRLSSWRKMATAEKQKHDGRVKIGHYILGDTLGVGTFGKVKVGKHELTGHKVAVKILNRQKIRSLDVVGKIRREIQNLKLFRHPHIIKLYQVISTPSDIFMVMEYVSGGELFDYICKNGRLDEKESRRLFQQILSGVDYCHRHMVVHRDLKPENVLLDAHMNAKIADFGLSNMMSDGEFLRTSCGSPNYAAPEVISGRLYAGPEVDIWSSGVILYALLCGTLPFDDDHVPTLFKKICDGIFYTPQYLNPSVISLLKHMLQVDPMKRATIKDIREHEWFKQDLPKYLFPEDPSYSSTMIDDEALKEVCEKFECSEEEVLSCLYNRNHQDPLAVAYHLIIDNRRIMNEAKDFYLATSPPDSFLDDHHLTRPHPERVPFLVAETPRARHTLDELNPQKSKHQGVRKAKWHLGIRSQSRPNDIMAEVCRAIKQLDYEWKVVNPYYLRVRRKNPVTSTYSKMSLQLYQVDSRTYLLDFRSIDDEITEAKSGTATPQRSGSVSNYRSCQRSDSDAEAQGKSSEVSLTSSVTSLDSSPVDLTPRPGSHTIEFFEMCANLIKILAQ
Assay [9] shares this target. Particulars: at 1 µM.
Assay [10] addresses 5'-AMP-activated protein kinase catalytic subunit alpha-2 (Homo sapiens) (UniProt P54646). As to conditions: at 0.1 µM.
The target is the same in assay [11]. Particulars: at 1 µM.
Assay [12] has as its target T4, NUAK family SNF1-like kinase 1 (Homo sapiens) (UniProt O60285).
T4 sequence (whole entry): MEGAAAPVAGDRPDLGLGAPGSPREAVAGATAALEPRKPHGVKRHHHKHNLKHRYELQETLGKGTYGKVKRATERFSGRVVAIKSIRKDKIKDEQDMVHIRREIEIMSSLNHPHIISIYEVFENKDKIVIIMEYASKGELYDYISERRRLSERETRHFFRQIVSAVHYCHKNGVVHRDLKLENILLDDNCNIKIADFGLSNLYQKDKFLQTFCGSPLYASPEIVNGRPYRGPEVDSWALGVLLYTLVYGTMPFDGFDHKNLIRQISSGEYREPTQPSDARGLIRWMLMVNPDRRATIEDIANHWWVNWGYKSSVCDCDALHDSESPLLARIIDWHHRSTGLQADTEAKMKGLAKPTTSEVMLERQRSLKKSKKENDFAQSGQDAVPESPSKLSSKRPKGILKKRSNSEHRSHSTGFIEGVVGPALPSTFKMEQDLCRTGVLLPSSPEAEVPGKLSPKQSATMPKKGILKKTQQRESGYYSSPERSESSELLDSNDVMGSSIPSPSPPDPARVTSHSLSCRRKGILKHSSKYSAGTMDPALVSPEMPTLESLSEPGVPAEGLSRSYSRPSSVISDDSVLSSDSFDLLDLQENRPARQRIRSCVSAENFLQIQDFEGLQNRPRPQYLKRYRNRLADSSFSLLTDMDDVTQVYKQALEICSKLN
As to conditions: at 0.1 µM.

The target in assay [13] is T4, NUAK family SNF1-like kinase 1 (Homo sapiens). As to conditions: at 1 µM.
Assay [14] has as its target T5, Serine/threonine-protein kinase BRSK1 (Homo sapiens) (UniProt Q8TDC3).
T5 sequence (whole entry): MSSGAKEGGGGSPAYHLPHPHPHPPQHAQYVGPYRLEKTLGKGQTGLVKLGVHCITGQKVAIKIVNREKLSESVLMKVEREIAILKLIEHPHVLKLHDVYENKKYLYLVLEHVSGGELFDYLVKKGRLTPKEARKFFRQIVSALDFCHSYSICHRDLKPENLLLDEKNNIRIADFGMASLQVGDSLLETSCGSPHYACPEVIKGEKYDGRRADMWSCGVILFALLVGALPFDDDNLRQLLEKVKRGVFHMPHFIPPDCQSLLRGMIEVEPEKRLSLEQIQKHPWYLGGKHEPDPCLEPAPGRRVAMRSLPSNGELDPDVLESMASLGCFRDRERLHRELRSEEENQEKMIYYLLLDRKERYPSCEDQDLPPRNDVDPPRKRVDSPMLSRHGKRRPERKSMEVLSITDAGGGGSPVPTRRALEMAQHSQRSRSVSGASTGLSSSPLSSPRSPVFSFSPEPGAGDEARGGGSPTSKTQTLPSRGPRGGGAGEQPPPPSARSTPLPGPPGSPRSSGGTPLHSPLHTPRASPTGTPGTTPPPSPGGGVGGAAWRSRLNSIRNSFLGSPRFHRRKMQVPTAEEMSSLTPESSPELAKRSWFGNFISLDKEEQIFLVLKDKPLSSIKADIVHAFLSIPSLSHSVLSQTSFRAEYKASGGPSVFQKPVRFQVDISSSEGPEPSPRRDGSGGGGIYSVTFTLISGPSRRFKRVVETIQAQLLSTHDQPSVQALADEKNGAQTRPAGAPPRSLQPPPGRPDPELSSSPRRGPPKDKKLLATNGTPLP
Particulars: at 0.1 µM.

For assay [15], the target named is T5, Serine/threonine-protein kinase BRSK1 (Homo sapiens). Particulars: at 1 µM.
The target of assay [16] is T6, Serine/threonine-protein kinase BRSK2 (Homo sapiens) (UniProt Q8IWQ3).
T6 sequence (whole entry): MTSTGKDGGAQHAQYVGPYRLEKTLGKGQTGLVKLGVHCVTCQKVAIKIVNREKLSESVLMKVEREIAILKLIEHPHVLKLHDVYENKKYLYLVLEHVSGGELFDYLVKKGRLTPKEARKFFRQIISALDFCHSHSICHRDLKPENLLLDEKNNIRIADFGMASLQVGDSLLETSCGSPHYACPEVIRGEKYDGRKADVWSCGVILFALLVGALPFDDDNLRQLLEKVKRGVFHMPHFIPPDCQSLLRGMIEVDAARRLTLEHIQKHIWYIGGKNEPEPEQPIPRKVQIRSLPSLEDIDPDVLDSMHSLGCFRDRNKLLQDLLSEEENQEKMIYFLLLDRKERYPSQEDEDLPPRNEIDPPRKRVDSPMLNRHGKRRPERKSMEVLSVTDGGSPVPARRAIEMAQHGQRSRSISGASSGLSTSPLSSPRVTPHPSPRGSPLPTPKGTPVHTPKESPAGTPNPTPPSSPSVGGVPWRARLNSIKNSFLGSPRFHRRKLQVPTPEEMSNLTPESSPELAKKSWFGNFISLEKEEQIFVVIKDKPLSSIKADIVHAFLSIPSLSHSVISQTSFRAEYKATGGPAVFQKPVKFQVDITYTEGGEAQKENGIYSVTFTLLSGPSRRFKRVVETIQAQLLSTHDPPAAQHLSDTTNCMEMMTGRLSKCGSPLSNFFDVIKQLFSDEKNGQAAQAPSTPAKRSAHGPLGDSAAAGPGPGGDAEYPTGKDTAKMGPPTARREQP
Particulars: at 0.1 µM.

For assay [17], the target named is T6, Serine/threonine-protein kinase BRSK2 (Homo sapiens). As to conditions: at 1 µM.
For assay [18], the target named is Calcium/calmodulin-dependent protein kinase type 1D (Homo sapiens) (UniProt Q8IU85). Particulars: at 0.1 µM.
Sequence of Calcium/calmodulin-dependent protein kinase type 1D (Homo sapiens) (Q8IU85 whole entry, looked up): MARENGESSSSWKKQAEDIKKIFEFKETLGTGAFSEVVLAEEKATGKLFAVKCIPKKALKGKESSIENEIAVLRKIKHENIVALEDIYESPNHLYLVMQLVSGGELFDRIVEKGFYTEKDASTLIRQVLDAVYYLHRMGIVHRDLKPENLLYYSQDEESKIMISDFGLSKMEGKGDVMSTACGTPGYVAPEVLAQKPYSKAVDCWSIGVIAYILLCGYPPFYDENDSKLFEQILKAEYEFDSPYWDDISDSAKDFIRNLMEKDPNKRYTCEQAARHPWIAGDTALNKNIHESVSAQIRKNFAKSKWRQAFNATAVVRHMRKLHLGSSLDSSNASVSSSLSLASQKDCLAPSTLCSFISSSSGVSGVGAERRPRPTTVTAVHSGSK
The target is the same in assay [19]. As to conditions: at 1 µM.
Assay [20] deals with Calcium/calmodulin-dependent protein kinase type II subunit alpha (Homo sapiens) (UniProt Q9UQM7). As to conditions: at 0.1 µM.
Sequence of Calcium/calmodulin-dependent protein kinase type II subunit alpha (Homo sapiens) (Q9UQM7 whole entry): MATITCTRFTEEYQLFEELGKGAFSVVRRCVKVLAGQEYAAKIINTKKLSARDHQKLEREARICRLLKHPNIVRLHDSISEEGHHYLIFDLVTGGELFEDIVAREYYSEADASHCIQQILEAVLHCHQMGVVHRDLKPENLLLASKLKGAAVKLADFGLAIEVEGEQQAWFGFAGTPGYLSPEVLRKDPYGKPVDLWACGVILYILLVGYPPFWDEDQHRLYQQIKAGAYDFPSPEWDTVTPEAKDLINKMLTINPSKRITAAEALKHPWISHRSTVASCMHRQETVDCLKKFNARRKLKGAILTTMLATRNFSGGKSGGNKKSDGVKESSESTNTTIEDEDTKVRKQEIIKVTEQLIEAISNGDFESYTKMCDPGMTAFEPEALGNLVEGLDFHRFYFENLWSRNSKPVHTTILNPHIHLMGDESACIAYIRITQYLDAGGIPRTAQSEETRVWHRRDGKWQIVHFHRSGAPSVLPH

Sequence of 5'-AMP-activated protein kinase catalytic subunit alpha-2 (Homo sapiens) (P54646 whole entry, looked up): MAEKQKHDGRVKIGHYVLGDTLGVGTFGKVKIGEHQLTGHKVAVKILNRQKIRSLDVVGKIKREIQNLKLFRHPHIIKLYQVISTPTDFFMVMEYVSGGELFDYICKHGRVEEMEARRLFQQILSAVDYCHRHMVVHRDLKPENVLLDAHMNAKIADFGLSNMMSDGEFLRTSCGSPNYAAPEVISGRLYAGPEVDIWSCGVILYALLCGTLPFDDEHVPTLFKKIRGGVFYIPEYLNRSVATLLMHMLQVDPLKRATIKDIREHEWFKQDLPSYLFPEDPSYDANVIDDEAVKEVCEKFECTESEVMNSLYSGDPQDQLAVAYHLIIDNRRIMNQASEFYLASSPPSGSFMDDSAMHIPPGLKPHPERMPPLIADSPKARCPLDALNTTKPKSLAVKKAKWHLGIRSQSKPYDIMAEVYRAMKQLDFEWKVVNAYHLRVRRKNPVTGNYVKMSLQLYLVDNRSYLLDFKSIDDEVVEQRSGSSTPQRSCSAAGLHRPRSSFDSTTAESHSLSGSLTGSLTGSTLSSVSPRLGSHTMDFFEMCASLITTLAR
Sequence of Ribosomal protein S6 kinase alpha-6 (Homo sapiens) (Q9UK32 whole entry): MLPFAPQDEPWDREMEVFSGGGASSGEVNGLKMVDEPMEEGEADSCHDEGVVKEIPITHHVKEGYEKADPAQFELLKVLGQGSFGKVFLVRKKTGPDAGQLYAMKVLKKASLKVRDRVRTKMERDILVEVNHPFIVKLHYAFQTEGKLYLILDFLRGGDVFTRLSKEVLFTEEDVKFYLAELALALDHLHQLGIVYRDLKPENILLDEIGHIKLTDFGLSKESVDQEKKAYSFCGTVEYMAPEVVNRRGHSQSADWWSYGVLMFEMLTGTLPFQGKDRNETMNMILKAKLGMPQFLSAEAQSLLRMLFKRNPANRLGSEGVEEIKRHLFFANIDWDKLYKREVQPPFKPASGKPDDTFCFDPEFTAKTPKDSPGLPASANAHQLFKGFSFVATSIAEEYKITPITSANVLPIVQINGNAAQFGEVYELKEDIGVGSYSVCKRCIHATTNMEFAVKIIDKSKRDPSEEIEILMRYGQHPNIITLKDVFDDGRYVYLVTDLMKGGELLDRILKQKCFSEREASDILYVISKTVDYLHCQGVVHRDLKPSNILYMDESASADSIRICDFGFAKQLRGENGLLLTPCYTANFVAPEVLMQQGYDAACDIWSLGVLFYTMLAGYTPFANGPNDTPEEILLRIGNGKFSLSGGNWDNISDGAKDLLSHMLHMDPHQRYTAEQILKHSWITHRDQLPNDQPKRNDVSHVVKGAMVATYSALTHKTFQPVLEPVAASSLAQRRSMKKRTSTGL

Regarding `Cc1cc(-c2ccco2)cc(C)c1/C=C/c1cncc(-c2nn[nH]n2)c1`, the inhibition in [1] is -0.53%; in assay [2], 2.78%; in assay [3], 0.73%; in assay [4], -0.62%; in assay [5], -1.7%; in assay [6], -0.03%. Also, the inhibition in assay [7] is -0.92%; in [8], 0.43%; in assay [9] it was 1.33%; in assay [10], 0.25%; in assay [11], 2.58%; in [12], -1.33%. In addition, the inhibition was -1.37% in [13]; -0.09% in assay [14]; 1.13% in [15]; 0.76% in assay [16]; 0.62% in [17]; 0.45% in [18]. Besides, the inhibition in assay [19] is -0.49%; in [20], 1.37%.

Consider `NC(=O)c1sc(-n2cnc3cc(C(F)(F)F)ccc32)cc1OCc1ccccc1Br`, for which the inhibition in [1] is 1.95%; in assay [2], 1.54%; in assay [3], 2.43%; in assay [4] it was 0.68%; in assay [5] it was -0.08%; in assay [6], -0.31%. Also, the inhibition in [7] is 4.18%; in assay [8], 2.29%; in assay [9] it was 2.17%; in assay [10] it was 2.18%; in [11], 4.05%; in assay [12], -0.04%. For the same compound, the inhibition in [13] worked out at 2.91%; in assay [14] it was 1.16%; in assay [15], 3.25%; in assay [16], 2.43%; in [17] it was 8.5%; in assay [18], 0.11%. The results for the inhibition in [19] and in [20] were 1.53% and 2.4%, respectively.

As to `CCn1c(-c2nonc2N)nc2c(C#CC(C)(C)O)ncc(OCC3CCNCC3)c21`, the inhibition in [1] is 7.82%; in assay [2] it was 5.12%; in assay [3] it was 10.5%; in assay [4] it was 2.67%; in assay [5] it was 8.07%; in assay [6], 21.6%. The inhibition in assay [7] came to 67.4%; in assay [8], 13.8%; in assay [9], 51.9%; in assay [10], 3.32%; in assay [11], 16.1%; in assay [12] it was 6.78%. The inhibition in [13] is 37.2%; in [14], 0.32%; in assay [15] it was 6.72%; in assay [16], 2.53%; in assay [17], 10.8%; in assay [18], -0.03%. Also, the results for the inhibition in assay [19] and in assay [20] were 0.97% and 3.5%, respectively.

Usually inhibition stands for the drop in the measured response relative to a control, in per cent.

The values above are taken from ChEMBL document CHEMBL1961873, “Compounds: GSK PKIS; Assays: Nanosyn kinase panel” (2012).
